Results filed as inconclusive are left out. A call without a number means that no potency is given here. Unmarked numbers belong to inactive results. Activity calls are given as the source filed them. Calls follow the shape of the dose curve; as a rule, active = well fitted curve in the direction sought with a large enough effect; inconclusive = small, poorly fitted or top-dose-only effect, or another doubt; inactive = no such curve, though single readings can be large; an effect the other way counts as inactive or inconclusive. Where a SMILES comes first, the peptide text is derived from it. [ ]: non-standard residue; d: D form. pGlu = O=C1CC[C@@H](C(=O)O)N1; Thz = O=C(O)[C@@H]1CSCN1
The compounds below were run on Zika virus NS2B-NS3 protease (assay: Primary screen GU AMC qHTS for Zika virus inhibitors (AID 1347154; also: nearly all actives have a fitted effect of over 70% in size)). Settings: Zika NS2B-NS3 unlinked protease, AMC fluorogenic substrate; series mostly up to 54.1 µM.
Procedure, shortened: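 Unlinked Zika NS2B hydrophilic domain–NS3 protease complex at 25 nM in 10 mM Tris-HCl pH 8.0, 0.01% Tween 20, with an AMC peptide substrate. Fluorescence change (340/450 nm) over 15 min at room temperature, normalized to controls, fitted to 4-parameter Hill.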

Compound	Potency	activity change, negative = inhibition
CC(C(=O)O)c1ccc2c(c1)[nH]c1ccc(Cl)cc12 (stereo not given)	inactive	–
COC(=O)C1=C(C)NC(C)=C(C(=O)OCC(C)=O)C1c1ccccc1[N+](=O)[O-] (stereo not given)	inactive	–
CC(=O)SCC(CC(=O)c1ccc(C)cc1)C(=O)O (stereo not given)	inactive	–
CC(=O)c1ccc(OCC(=O)N2CCCCC2)cc1	inactive	–
C/C(=N\O)c1ccc(OCC(=O)N2CCCCC2)cc1	inactive	–
Cc1nc2sccn2c(=O)c1CCN1CCC(=C(c2ccccc2)c2ccc(F)cc2)CC1	inactive	–
O=C(O)[C@@H]1C[C@@H](C(=O)O)N1	inactive	–
CCCCCCOc1ccccc1C(N)=O	inactive	–
CN(C)[C@@H]1C(=O)C(C(=O)NCN2CCCC2)=C(O)[C@@]2(O)C(=O)C3=C(O)c4c(O)cccc4[C@@](C)(O)C3C[C@@H]12 (stereo not given in full)	inactive	–
Nc1nc(SCc2ccc([N+](=O)[O-])cc2)c2ncn([C@@H]3O[C@H](CO)[C@@H](O)[C@H]3O)c2n1	inactive	–
O=C(Nc1ccc(C(=O)O)c(O)c1)c1ccccc1	inactive	–
NCCO	inactive	–
COc1cc(CNC(=O)CCCC/C=C/C(C)C)ccc1O	inactive	–
Clc1ccccc1-c1nc(-c2ccncc2)no1	inactive	–
Cc1ccc2c(n1)Oc1ccc(C(C)C(=O)OCC(=O)N(C)C)cc1C2 (stereo not given)	inactive	–
Cc1cc(O)c2ccccc2c1O	inactive	–
CN(C)CCn1nnnc1SCC1=C(C(=O)O)N2C(=O)[C@@H](NC(=O)Cc3csc(N)n3)[C@H]2SC1	inactive	–
Nc1cc(-c2ccncc2)c[nH]c1=O	inactive	–
O=C(O)c1cc(O)c(O)c(O)c1	inactive	–
Ic1ccc(N2CCN(Cc3c[nH]c4ncccc34)CC2)cc1	inactive	–
O=C(O)Cc1cccc(-c2cc(CCCCCCc3ccc(O[C@H]4O[C@H](CO)[C@@H](O)[C@H](O)[C@@H]4O)c(-c4cccc(CC(=O)O)c4)c3)ccc2O[C@H]2O[C@H](CO)[C@@H](O)[C@H](O)[C@@H]2O)c1	–	1.91% [at 0.59 µM]
O=C(O)Cc1ccc2c(c1)C(=O)c1ccccc1CO2	inactive	–

Each compound was assayed on Zika virus NS2B-NS3 protease (unlinked complex) (assay: Primary screen GU Rhodamine qHTS for Zika virus inhibitors: Unlinked NS2B-NS3 protease assay (AID 1347159; also: nearly all actives have a fitted effect of over 60% in size; also: potency is read from the fitted curve at half-maximal effect)). Settings: Recombinant ZIKV NS2B-NS3 protease, Rhodamine110 substrate fluorescence; series mostly up to 107 µM.
Procedure, shortened: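 Enzyme 25 nM in Tris-HCl pH 8.0 + 0.01% Tween 20; compounds up to 114 microM, 15 min RT dark; + Rhod110 substrate 1.5 microM; read t0 and 15 min; delta fluorescence → % inhibition → 4-parameter Hill fit.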

Compound	Potency	activity change, negative = inhibition
CC(C(=O)O)c1ccc2c(c1)[nH]c1ccc(Cl)cc12 (stereo not given)	35.5 µM (active)	–
CC(=O)SCC(CC(=O)c1ccc(C)cc1)C(=O)O (stereo not given)	inactive	–
CC(=O)c1ccc(OCC(=O)N2CCCCC2)cc1	inactive	–
CCNC(=O)[C@H]1O[C@@H](n2cnc3c(N)nc(NCCc4ccc(CCC(=O)O)cc4)nc32)[C@H](O)[C@@H]1O	inactive	–
CN1[C@@H]2CC[C@H]1CC(OC(=O)C(CO)c1ccccc1)C2 (stereo not given in full)	inactive	–
CC1(C)S[C@@H]2[C@H](NC(=O)[C@H](N)c3ccc(O)cc3)C(=O)N2[C@H]1C(=O)O	inactive	–
C/C(=N\O)c1ccc(OCC(=O)N2CCCCC2)cc1	inactive	–
CC1(C)[C@@H](O)CC[C@]2(C)[C@H]3C(=O)C=C4[C@@H]5C[C@@](C)(C(=O)O)CC[C@]5(C)CC[C@@]4(C)[C@]3(C)CC[C@@H]12	17.8 µM (active)	–
COC(=O)[C@H]1[C@H]2C[C@@H]3c4[nH]c5cc(OC)ccc5c4CCN3C[C@H]2C[C@@H](OC(=O)/C=C/c2cc(OC)c(OC)c(OC)c2)[C@@H]1OC	inactive	–
C[C@H](O)[C@H](O)[C@H]1CNc2nc(N)[nH]c(=O)c2N1	inactive	–
CC(=O)O[C@H]1C[C@@]2(C)[C@@H](C[C@@H](O)[C@H]3[C@@]4(C)CC[C@@H](O)[C@@H](C)[C@@H]4CC[C@@]32C)/C1=C(\CCC=C(C)C)C(=O)O	inactive	–
Cc1onc(-c2c(F)cccc2Cl)c1C(=O)N[C@@H]1C(=O)N2[C@@H]1SC(C)(C)[C@@H]2C(=O)O	inactive	–
O=C(O)CC1CC(c2ccccc2)=NO1 (stereo not given)	inactive	–
O=C1CC[C@@H](C(=O)N2CSC[C@H]2C(=O)O)N1 ([pGlu]-[Thz]-OH)	inactive	–
CC1(C)S[C@@H]2[C@H](NC(=O)[C@H](NC(=O)N3CCN(S(C)(=O)=O)C3=O)c3ccccc3)C(=O)N2[C@H]1C(=O)O	inactive	–
COc1cc(CNC(=O)CCCC/C=C/C(C)C)ccc1O	inactive	–
Cc1ccc2c(n1)Oc1ccc(C(C)C(=O)OCC(=O)N(C)C)cc1C2 (stereo not given)	inactive	–
O=C(O)Cc1cccc(-c2cc(CCCCCCc3ccc(O[C@H]4O[C@H](CO)[C@@H](O)[C@H](O)[C@@H]4O)c(-c4cccc(CC(=O)O)c4)c3)ccc2O[C@H]2O[C@H](CO)[C@@H](O)[C@H](O)[C@@H]2O)c1	–	17.6% [at 1.28 µM]
COc1ccc(/C=C/C(=O)Nc2ccccc2C(=O)O)cc1OC	inactive	–
COc1cc(/C=C/C(=O)N2CCN(CC(=O)N3CCCC3)CC2)cc(OC)c1OC	inactive	–
CN1[C@@H]2CC[C@H]1CC(OC(c1ccccc1)c1ccccc1)C2 (stereo not given in full)	inactive	–

What follows are compounds tested on Zika virus NS2B-NS3 protease (linked construct) (assay: Primary screen NINDS Rhodamine qHTS for Zika virus inhibitors (AID 1347160; also: nearly all actives have a fitted effect of over 55% in size; also: potency is read from the fitted curve at half-maximal effect)). Settings: purified NS2B-NS3 protease, Rhodamine110 substrate fluorescence; series mostly up to 57.1 µM.
Procedure, shortened: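 Enzyme (25 nM, linked NS2B-NS3) was preincubated 15 min with compound in 10 mM Tris-HCl pH 8.0, 0.01% Tween 20. Rhodamine110 substrate (1.5 microM) was then added and fluorescence read at start and after 15 min.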

Compound	Potency	activity change, negative = inhibition
O=C(O)[C@H](CC(=O)N1C[C@H]2CCCC[C@H]2C1)Cc1ccccc1	inactive	–
CC1(C)[C@@H](O[C@H]2O[C@H](C(=O)O)[C@@H](O)[C@H](O)[C@H]2O[C@@H]2O[C@H](C(=O)O)[C@@H](O)[C@H](O)[C@H]2O)CC[C@]2(C)[C@H]3C(=O)C=C4[C@@H]5C[C@@](C)(C(=O)O)CC[C@]5(C)CC[C@@]4(C)[C@]3(C)CC[C@@H]12	inactive	–
CC(=O)SCC(CC(=O)c1ccc(C)cc1)C(=O)O (stereo not given)	inactive	–
CC(=O)c1ccc(OCC(=O)N2CCCCC2)cc1	inactive	–
CCNC(=O)[C@H]1O[C@@H](n2cnc3c(N)nc(NCCc4ccc(CCC(=O)O)cc4)nc32)[C@H](O)[C@@H]1O	inactive	–
CN1[C@@H]2CC[C@H]1CC(OC(=O)C(CO)c1ccccc1)C2 (stereo not given in full)	inactive	–
CC1(C)S[C@@H]2[C@H](NC(=O)[C@H](N)c3ccc(O)cc3)C(=O)N2[C@H]1C(=O)O	inactive	–
C/C(=N\O)c1ccc(OCC(=O)N2CCCCC2)cc1	inactive	–
CC1(C)[C@@H](O)CC[C@]2(C)[C@H]3C(=O)C=C4[C@@H]5C[C@@](C)(C(=O)O)CC[C@]5(C)CC[C@@]4(C)[C@]3(C)CC[C@@H]12	14.1 µM (active)	–
COC(=O)[C@H]1[C@H]2C[C@@H]3c4[nH]c5cc(OC)ccc5c4CCN3C[C@H]2C[C@@H](OC(=O)/C=C/c2cc(OC)c(OC)c(OC)c2)[C@@H]1OC	inactive	–
C[C@H](O)[C@H](O)[C@H]1CNc2nc(N)[nH]c(=O)c2N1	inactive	–
CC(=O)O[C@H]1C[C@@]2(C)[C@@H](C[C@@H](O)[C@H]3[C@@]4(C)CC[C@@H](O)[C@@H](C)[C@@H]4CC[C@@]32C)/C1=C(\CCC=C(C)C)C(=O)O	inactive	–
Cc1onc(-c2c(F)cccc2Cl)c1C(=O)N[C@@H]1C(=O)N2[C@@H]1SC(C)(C)[C@@H]2C(=O)O	inactive	–
O=C1CC[C@@H](C(=O)N2CSC[C@H]2C(=O)O)N1 ([pGlu]-[Thz]-OH)	inactive	–
CC1(C)S[C@@H]2[C@H](NC(=O)[C@H](NC(=O)N3CCN(S(C)(=O)=O)C3=O)c3ccccc3)C(=O)N2[C@H]1C(=O)O	inactive	–
COc1cc(CNC(=O)CCCC/C=C/C(C)C)ccc1O	inactive	–
Cc1ccc2c(n1)Oc1ccc(C(C)C(=O)OCC(=O)N(C)C)cc1C2 (stereo not given)	inactive	–
O=C(O)c1cc(O)c(O)c(O)c1	49.3 µM (active)	–
O=C(O)Cc1cccc(-c2cc(CCCCCCc3ccc(O[C@H]4O[C@H](CO)[C@@H](O)[C@H](O)[C@@H]4O)c(-c4cccc(CC(=O)O)c4)c3)ccc2O[C@H]2O[C@H](CO)[C@@H](O)[C@H](O)[C@@H]2O)c1	–	11.1% [at 0.684 µM]
COc1ccc(/C=C/C(=O)Nc2ccccc2C(=O)O)cc1OC	inactive	–
COc1cc(/C=C/C(=O)N2CCN(CC(=O)N3CCCC3)CC2)cc(OC)c1OC	inactive	–
CN1[C@@H]2CC[C@H]1CC(OC(c1ccccc1)c1ccccc1)C2 (stereo not given in full)	inactive	–

— PubChem BioAssay (NCATS)
